Here are results for eleven molecules from PubChem BioAssay (NCATS).

The target of assay [1] is Calcium and integrin-binding protein 1 (Homo sapiens) (UniProt Q99828). Description: Primary qHTS for Identification of Calcium Integrin Binding Protein 1 (CIB1) Competitor (AID 1508620).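 Further: GST tagged CIB1 binding a fluorescein labelled alphaIIb integrin peptide tracer; top concentration of the series differs between compounds; on the % scale 0 is the no-effect control and ±100 the full control effect.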 The method in brief: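 CIB1-GST (1 uM final) and compound incubated 15 min at room temperature before adding FITC-alphaIIb peptide tracer (100 nM final). Competition for binding read by fluorescence polarization (ex 480, em 540) after another 15 min at room temperature.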
(qHTS replaces the single test concentration by a dilution series.)

Assay [2] can be described thus: Counterscreen qHTS for small molecule stabilizers of the endoplasmic reticulum resident proteome: GLuc-NoTag assay (AID 1508627).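 Further: 0% = thapsigargin alone and -100% = DMSO vehicle control.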 In outline:
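Counterscreen line: SH-SY5Y-GLuc-NoTag cells, treated with compound 19 hr before a 4 hr, 100 nM thapsigargin calcium depletion. Secreted Gaussia luciferase in the medium was measured by luminescence after coelenterazine was added (0.07x final), with cells unlysed.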
Background: A counterscreen serves to expose hits that act by an unwanted route or on another target.

A short description of assay [3]: Confirmatory qHTS for small molecule stabilizers of the endoplasmic reticulum resident proteome: Secreted ER Calcium Modulated Protein (SERCaMP) assay (AID 1508628). Further: nearly all actives have a fitted effect of over 40% in size. Further: potency means the concentration at half of the fitted maximal effect. In outline:
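Reporter secretion upon ER calcium depletion (100 nM thapsigargin, 4 h, 37C) is measured as medium luminescence with coelenterazine, after 16 h compound pretreatment of SH-SY5Y-GLuc-SERCaMP cells; primary at three concentrations up to 38.3 uM, follow-up at 11 (up to 76.6 uM).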

Assay [4] can be described thus: Cell Viability qHTS for small molecule stabilizers of the endoplasmic reticulum resident proteome (AID 1508629).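 Further: human SH-SY5Y neuroblastoma cells carrying the GLuc-SERCaMP reporter; compound exposure about 46 h in total before the viability read; on the % scale 0 is the no-effect control and ±100 the full control effect.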 To be noted: cell viability counter-screen, 100 nM thapsigargin for final 4 h.
Assay [5] is described as follows: A High-Content qHTS Against Drug Library for the Identification of Small Molecules that Inhibit DYT1 Early Onset Primary Dystonia-Associated Cell Pathology (AID 1645839; calls by dose curve). In outline:
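High-content imaging quantified EGFP-TorsinA mislocalization in HEK293-derived cells inducibly expressing DYT1 mutant torsinA, after 48 h exposure to compound given together with tetracycline induction. Cell count served as a toxicity channel alongside %pathology.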

Assay [6] concerns the target Cytochrome P450 2D6 (Homo sapiens) (UniProt P10635). Description: Cytochrome P450 family 2 subfamily D member 6 (CYP2D6) small molecule antagonists: luciferase biochemical (cell-free) qHTS assay (AID 1645840; active means well fitted curve in the direction sought with a large enough effect in the repeat runs; an effect the other way counts as inactive or inconclusive; further: nearly all actives have a fitted effect of over 55% in size; further: potency means the concentration at half of the fitted maximal effect). The method in brief:
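P450-Glo CYP2D6 system: proluciferin substrate converted by enzyme to luciferin, read by luminescence proportional to activity. Enzyme-substrate mix with compound 10 min at room temperature, then NADPH regeneration 1 h before detection reagent.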

Assay [7] deals with Cytochrome P450 2C9 (Homo sapiens) (UniProt P11712). Description: Cytochrome P450 family 2 subfamily C member 9 (CYP2C9) small molecule antagonists: luciferase biochemical (cell-free) qHTS assay (AID 1645842; active means well fitted curve in the direction sought with a large enough effect in the repeat runs; an effect the other way counts as inactive or inconclusive; further: nearly all actives have a fitted effect of over 55% in size; further: potency means the concentration at half of the fitted maximal effect). In outline:
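P450-Glo CYP2C9 system: proluciferin substrate with enzyme in mix containing 0.4% BSA, 10 min at room temperature, then NADPH regeneration solution added and incubated 1 h at 37C. Detection reagent stopped reaction; luminescence read after 20 min as RLU.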

The nature of assay [8]: Primary qHTS for inhibitors of nuclear receptor binding SET domain protein 2 (NSD2) in an isogenic RCH-ACV NSD2 p.E1099K mutant (9B) (AID 1645876). Further: nearly all actives have a fitted effect of over 70% in size. Further: potency means the concentration at half of the fitted maximal effect.
Assay [9] is described as follows: Primary qHTS for inhibitors of nuclear receptor binding SET domain protein 2 (NSD2) in an RCH-ACV wild type WT cells (2C) (AID 1645877). Further: nearly all actives have a fitted effect of over 70% in size. Further: potency means the concentration at half of the fitted maximal effect.
Assay [10] can be described thus: Cytotoxicity counterscreen for inhibitors of SARS-CoV-2 cell entry (AID 1645845; calls by dose curve; further: nearly all actives have a fitted effect of over 50% in size). In outline:
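ATP-content luminescence (ATPLite 1step, 15 min RT) read after 48 h compound exposure of Expi293F cells stably expressing human ACE2; normalized to cells-only wells and media-only wells.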

A short description of assay [11]: Primary qHTS to identify inhibitors of SARS-CoV-2 cell entry (AID 1645846; calls by dose curve; further: nearly all actives have a fitted effect of over 45% in size). To be noted: activity change, negative = inhibition: at 57.1 µM (top of the series) unless noted. In outline: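 HEK293 cells stably expressing human ACE2, pre-treated 1 h with compound, then infected with MLV particles pseudotyped with Wuhan-Hu-1 spike (C-terminal 19-aa truncation). Luciferase luminescence after 48 h at 37 °C, normalised to spike PP and bald PP.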

A short description of assay [12]: Primary qHTS for small molecule stabilizers of the endoplasmic reticulum resident proteome: Secreted ER Calcium Modulated Protein (SERCaMP) assay (AID 1508630). Further: on the % scale 0 is the no-effect control and ±100 the full control effect. In outline: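 The SH-SY5Y reporter protocol was run at 3 concentrations up to 38.3 uM (primary) or 11 concentrations (follow-up): 16 h compound, 100 nM thapsigargin for 4 h, then extracellular luciferase luminescence.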

Assay [13] addresses Cytochrome P450 3A4 (Homo sapiens) (UniProt P08684). The assay can be described thus: Cytochrome P450 family 3 subfamily A member 4 (CYP3A4) small molecule antagonists: luciferase qHTS assay (AID 1645841; active means well fitted curve in the direction sought with a large enough effect in the repeat runs; an effect the other way counts as inactive or inconclusive; further: nearly all actives have a fitted effect of over 45% in size). In outline: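 Luminescent CYP3A4 activity readout: compounds plus enzyme-substrate mix 10 min at room temperature, reaction started with NADPH regenerating system for 1 h, stopped with detection reagent, read after 20 min. Ketoconazole served as control.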

The target in assay [14] is Calcium and integrin-binding protein 1 (Homo sapiens) (UniProt Q99828). The assay can be described thus: Validation qHTS for Identification of Calcium Integrin Binding protein 1 (CIB1) Competitor (AID 1508618). Further: on the % scale 0 is the no-effect control and ±100 the full control effect. In outline: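 CIB1-GST (1 uM final) in 5 mM HEPES pH 7.4, 125 mM NaCl, 5 mM CaCl2, 0.01% Tween20 was preincubated 15 min at room temperature with compound (up to 114 uM), then FITC-alphaIIb peptide (100 nM) added for 15 min; fluorescence polarization read.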

The next assay concerns the target Papain (Carica papaya) (UniProt P00784). Description: Primary qHTS assay for inhibitors of the protease papain (AID 1645873).

Inconclusive results are not listed. Activity calls are given as the source filed them. Unless noted, the call rests on the fitted dose curve; in most records, active means well fitted curve in the direction sought with a large enough effect; inconclusive means small, poorly fitted or top-dose-only effect, or another doubt; inactive means no such curve, though single readings can be large; an effect the other way counts as inactive or inconclusive.

Sequence of Calcium and integrin-binding protein 1 (Homo sapiens) (Q99828 whole entry, looked up): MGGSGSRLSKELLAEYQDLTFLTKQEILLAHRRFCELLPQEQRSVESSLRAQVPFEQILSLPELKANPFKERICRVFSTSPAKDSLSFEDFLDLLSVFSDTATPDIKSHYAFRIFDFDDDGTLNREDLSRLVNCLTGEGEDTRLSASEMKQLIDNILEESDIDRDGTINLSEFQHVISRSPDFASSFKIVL
Sequence of Cytochrome P450 2C9 (Homo sapiens) (P11712 whole entry, looked up): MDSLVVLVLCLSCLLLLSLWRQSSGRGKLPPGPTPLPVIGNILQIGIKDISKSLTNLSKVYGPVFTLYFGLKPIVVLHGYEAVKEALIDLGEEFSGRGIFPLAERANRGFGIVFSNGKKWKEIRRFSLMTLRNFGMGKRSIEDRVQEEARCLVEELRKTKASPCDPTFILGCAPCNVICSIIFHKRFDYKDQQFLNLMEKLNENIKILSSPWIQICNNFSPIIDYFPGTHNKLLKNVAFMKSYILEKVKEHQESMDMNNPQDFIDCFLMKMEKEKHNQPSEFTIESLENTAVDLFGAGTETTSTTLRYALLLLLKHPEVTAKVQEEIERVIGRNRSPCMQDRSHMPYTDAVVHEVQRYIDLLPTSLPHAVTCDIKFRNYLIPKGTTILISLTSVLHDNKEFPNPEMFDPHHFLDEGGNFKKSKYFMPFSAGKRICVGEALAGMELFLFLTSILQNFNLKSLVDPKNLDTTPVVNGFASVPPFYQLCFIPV
Sequence of Cytochrome P450 2D6 (Homo sapiens) (P10635 whole entry, looked up): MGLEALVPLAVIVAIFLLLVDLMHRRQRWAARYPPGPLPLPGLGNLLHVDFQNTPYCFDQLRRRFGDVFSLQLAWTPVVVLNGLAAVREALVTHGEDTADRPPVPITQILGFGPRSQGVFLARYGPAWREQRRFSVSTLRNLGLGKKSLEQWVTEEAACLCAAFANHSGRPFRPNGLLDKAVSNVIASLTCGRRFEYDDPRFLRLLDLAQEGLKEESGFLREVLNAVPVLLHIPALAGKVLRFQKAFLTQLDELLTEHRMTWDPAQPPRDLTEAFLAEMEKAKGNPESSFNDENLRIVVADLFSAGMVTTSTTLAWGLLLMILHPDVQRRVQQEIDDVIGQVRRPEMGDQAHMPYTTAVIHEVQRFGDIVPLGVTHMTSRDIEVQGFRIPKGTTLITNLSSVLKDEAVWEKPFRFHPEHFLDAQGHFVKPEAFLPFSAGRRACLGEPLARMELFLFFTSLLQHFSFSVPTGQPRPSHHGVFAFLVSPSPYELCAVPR
Sequence of Cytochrome P450 3A4 (Homo sapiens) (P08684 whole entry, looked up): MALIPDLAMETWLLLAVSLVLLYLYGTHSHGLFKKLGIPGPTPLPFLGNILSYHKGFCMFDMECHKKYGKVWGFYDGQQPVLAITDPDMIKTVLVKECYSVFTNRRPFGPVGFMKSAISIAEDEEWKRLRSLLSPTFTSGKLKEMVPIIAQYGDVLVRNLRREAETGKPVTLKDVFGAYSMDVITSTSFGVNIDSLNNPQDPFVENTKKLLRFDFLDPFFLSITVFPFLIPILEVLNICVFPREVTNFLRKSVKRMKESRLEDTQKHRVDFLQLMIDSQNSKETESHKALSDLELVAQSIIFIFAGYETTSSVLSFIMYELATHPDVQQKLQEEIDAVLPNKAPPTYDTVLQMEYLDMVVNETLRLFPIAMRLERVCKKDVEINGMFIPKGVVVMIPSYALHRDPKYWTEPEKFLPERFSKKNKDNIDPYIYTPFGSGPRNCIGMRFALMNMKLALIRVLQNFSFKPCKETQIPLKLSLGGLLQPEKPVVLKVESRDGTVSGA
Sequence of Papain (Carica papaya) (P00784 whole entry, looked up): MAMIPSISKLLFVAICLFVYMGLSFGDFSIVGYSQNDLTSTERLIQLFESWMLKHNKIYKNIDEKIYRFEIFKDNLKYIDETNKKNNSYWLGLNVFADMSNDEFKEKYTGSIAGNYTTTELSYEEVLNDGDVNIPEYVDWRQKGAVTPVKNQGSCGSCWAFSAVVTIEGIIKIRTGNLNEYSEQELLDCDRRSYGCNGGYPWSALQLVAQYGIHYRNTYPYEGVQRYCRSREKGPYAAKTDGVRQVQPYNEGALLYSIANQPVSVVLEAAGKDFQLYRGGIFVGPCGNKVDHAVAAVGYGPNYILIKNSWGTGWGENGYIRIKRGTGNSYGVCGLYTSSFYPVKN

With `CC(C)=CCN1CC[C@@]2(C)c3cc(O)ccc3C[C@@H]1[C@@H]2C`, the Potency entry in [1], in assay [2] and in assay [7] was “inactive” in each case. The Potency in [3] was 28.2 µM (active); in [6], 0.176 µM (active); in assay [8], 18.9 µM (active); in [9], 11.9 µM (active). In addition, the max response in assay [4] is -7.58% (inactive). Also, in assay [5], the call was inactive.

As for `CN1[C@@H]2CC[C@H]1CC(OC(=O)c1cc(Cl)cc(Cl)c1)C2` (some centres not stated), the Potency result in assay [1], in [2], in assay [3], in assay [7] and in assay [8] was “inactive” throughout. Also, in assay [4], the max response is -1.72% (inactive). Besides, in assay [6], the Potency is 0.0436 µM (active).

As to `Cc1c(Cl)c(=O)oc2cc(OP(=O)(OCCCl)OCCCl)ccc12`, the Potency entry in assay [1], in assay [2], in assay [3], in assay [10] and in assay [11] was “inactive” throughout. For the same molecule, the values for the Potency in [6] and in assay [7] were 1.55 µM (active) and 1.23 µM (active), respectively.

In the case of `CCCC[N+]1(C)[C@@H]2CC(OC(=O)[C@H](CO)c3ccccc3)C[C@H]1[C@@H]1O[C@@H]12` (some centres not stated), the Potency entry in assay [1], in assay [2], in assay [3], in assay [7], in assay [10] and in assay [8] was “inactive” throughout. Further, the molecule was called inactive in [5]. The Potency in [6] was 2.75 µM (active). Also, in assay [11], the activity change, negative = inhibition was -15.6%.

Turning to `C[C@]12C=CC(=O)C=C1CC[C@@H]1[C@@H]2CC[C@@]2(C)[C@H]1CC[C@]2(C)O`, the Potency result in [1], in assay [6], in [13] and in [7] was “inactive” in each case. Besides, the result in assay [12] and in [5] was inactive. Also, the Potency in [8] was 23.7 µM (active).

`C[C@@H]1CN(C2CCC(C#N)(c3ccc(F)cc3)CC2)CC[C@]1(C(=O)O)c1ccccc1` (some centres not stated): the Potency entry in [1], in assay [7], in assay [10], in assay [8] and in assay [9] was “inactive” throughout. The result in [12] and in assay [5] was inactive. In assay [6], the Potency was 0.049 µM (active). In addition, the activity change, negative = inhibition in assay [11] was -31.8%.

Take `OC(c1ccccc1)(c1ccccc1)C1CCNCC1`: the Potency entry in assay [1], in assay [2], in assay [7] and in [8] was “inactive” in each case. For the same molecule, in assay [3], the Potency was 15.8 µM (active). For the same molecule, in assay [4], the max response was -6.14% (inactive). Also, in assay [5], the molecule was called inactive.

On to `COc1ccc(C(=O)N2CCCC2=O)cc1`, for which the outcome (in assay [14]; in assay [12]; in assay [5]; with Papain (Carica papaya)) was inactive. The Potency entry in [1], in assay [6], in assay [7], in [10], in [11] and in [8] was “inactive” in each case. Besides, the Potency entry in [9] is “inactive”. Also, the activity change, negative = inhibition in assay [11] turned out to be 9.75%.

As to `CC[C@H](O)C(C[C@H](C)N(C)C)(c1ccccc1)c1ccccc1`, the Potency entry in assay [1], in [8] and in assay [9] was “inactive” each time. In addition, the Potency in [3] was 50.1 µM (active).

For the molecule `C[C@H]1CNCCc2ccc(Cl)cc21`, the Potency result in assay [1], in assay [13], in assay [7] and in assay [8] was “inactive” in each case. Also, the outcome in assay [12] and in assay [5] was inactive. The Potency in assay [6] was 1.95 µM (active).

On to `CC(C)(O)C(Cl)(Cl)Cl`, for which the Potency entry in assay [1], in assay [6], in assay [7], in [10], in assay [11] and in [8] was “inactive” in each case. Also, in [9], the Potency result was “inactive”. In addition, the outcome in [12] and in assay [5] was inactive.
